Source: PubChem BioAssay
PAFAH2 inh: inhibitors of human PAFAH2; recombinant PAFAH2, FP-rhodamine activity probe, fluorescence polarization; Q99487; inhibition, % at 3.39 µM; 340,000 compounds, 0.99% hits;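 active = inhibition above the mean over all tested compounds plus 3 SD, cut at about 30% in these data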;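 note: inhibitors block probe labeling of enzyme so polarization drops; 0% = enzyme with DMSO and 100% = wells lacking PAFAH2 protein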
PAFAH1B2 FP inh: inhibitors of human PAFAH1B2; P68402; recombinant PAFAH1B2, FP-rhodamine activity probe, fluorescence polarization; inhibition, % at 3.39 µM; 340,000 compounds, 1.2% hits;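 active = inhibition above the mean of all tested compounds plus 3 SD, cut at about 24% in these data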;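 note: 0% = enzyme with DMSO and 100% = wells lacking PAFAH1B2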
PP5 primary: blocks human protein phosphatase 5 activity; P53041; purified PP5c, OMFP substrate fluorescence; 320,000 compounds, 0.18% hits; AID 1987; inhibition, % at 6.7 µM;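 active = inhibition above the campaign's mean inhibition across all tested compounds plus 3 SD, cut at about 9.5% in these data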;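 note: 0% = DMSO only and 100% = 100 µM cantharidin control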
PAFAH1B3 inh: inhibitors of human PAFAH1B3. Q15102. recombinant PAFAH1B3, FP-rhodamine probe, fluorescence polarization. inhibition, % at 3.39 µM. 340,000 compounds, 0.28% hits;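 active = inhibition above the screen-wide average of all tested compounds plus 3 SD, cut at about 25% in these data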;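 note: 0% = enzyme with DMSO only and 100% = wells lacking PAFAH1B3 protein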
Target sequence (Q15102 whole entry, looked up): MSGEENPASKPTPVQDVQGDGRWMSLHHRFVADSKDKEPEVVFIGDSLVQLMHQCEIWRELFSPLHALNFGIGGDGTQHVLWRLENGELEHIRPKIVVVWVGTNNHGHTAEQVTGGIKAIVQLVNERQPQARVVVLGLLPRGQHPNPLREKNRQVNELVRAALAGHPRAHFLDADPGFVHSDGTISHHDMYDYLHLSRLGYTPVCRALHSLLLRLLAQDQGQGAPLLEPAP
pPAFAH inh: pPAFAH (human) enzyme inhibition | recombinant pPAFAH, FP-rhodamine probe fluorescence polarization | inhibition, % at 3.39 µM | 330,000 compounds, 1.5% hits | AID 463082 | Q13093;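 active = inhibition above the mean inhibition across the screen plus 3 SD, cut at about 25% in these data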;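 note: inhibitors block binding of the rhodamine activity-based probe so polarization drops; 0% = enzyme with DMSO and 100% = wells lacking pPAFAH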
Target sequence (Q13093 whole entry, looked up): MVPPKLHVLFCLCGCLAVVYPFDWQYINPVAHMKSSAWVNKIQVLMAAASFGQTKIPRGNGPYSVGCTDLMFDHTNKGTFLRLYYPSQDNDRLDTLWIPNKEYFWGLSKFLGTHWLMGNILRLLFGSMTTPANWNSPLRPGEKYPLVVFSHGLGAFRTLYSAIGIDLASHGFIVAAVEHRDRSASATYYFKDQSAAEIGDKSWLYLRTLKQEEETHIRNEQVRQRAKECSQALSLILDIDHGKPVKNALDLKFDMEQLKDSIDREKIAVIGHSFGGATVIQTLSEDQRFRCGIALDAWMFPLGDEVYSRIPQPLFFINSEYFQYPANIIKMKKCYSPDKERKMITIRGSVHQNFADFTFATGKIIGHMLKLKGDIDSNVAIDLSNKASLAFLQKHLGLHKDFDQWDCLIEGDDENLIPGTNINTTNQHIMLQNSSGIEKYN
PP1 counter: PP1-alpha (human) inhibition in PP5 counter-screen | 320,000 compounds, 0.9% hits | inhibition, % at 6.7 µM | purified PP1alpha, OMFP fluorescence | AID 2235;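 active = inhibition above the mean inhibition of all tested compounds plus 3 SD, computed separately for each screening campaign, cut at about 15% in these data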
PP1 inh confirm: confirmation of human PP1 phosphatase inhibitors; inhibition, % at 6.7 µM; purified PP1alpha, OMFP substrate fluorescence; 1,900 compounds, 52% hits; shares compounds with PP1 counter;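 active = mean PP1 inhibition above a set limit taken from the earlier primary screen, cut at about 15% in these data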
PP5 inh counter: PP5 phosphatase inhibition, counter-screen for PP1 inhibitors; purified PP5c, OMFP fluorescence; 1,900 compounds, 4% hits; AID 2360; inhibition, % at 6.7 µM; shares compounds with PP1 counter;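 active = mean PP5 inhibition over triplicate wells above about 9.5% taken from the earlier PP1 screen, limit read from the data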
An asterisk follows results filed as active; . = no result given. An excerpt weighted towards active compounds, which were near 3.4% of everything screened.

SMILES	PAFAH2 inh	PAFAH1B2 FP inh	PP5 primary	PAFAH1B3 inh	pPAFAH inh	PP1 counter	PP1 inh confirm	PP5 inh counter
CCCC(=O)NC(c1ccc2c(c1)OCO2)c1cc(Cl)c2cccnc2c1O (stereo not drawn)	0.5	2.3	3.4	7.2	32.4*	19.9*	24.1*	-5.6
Cc1ccc(Cn2nnc3c(=O)[nH]c(C4CCN(S(=O)(=O)c5cc(C)ccc5C)CC4)nc32)cc1	-13.9	-6.3	3.7	-3.5	2.5	27.8*	24.1*	3.6
Cc1cc2c(C)nc(N/N=C/c3ccc([N+](=O)[O-])cc3)nc2o1	8.2	-2.1	1.9	9.2	10.1	18.0*	33.1*	-3.0
CCOC(=O)C1=C(c2ccccc2)N=c2s/c(=C\c3ccco3)c(=O)n2C1c1cccs1 (stereo not drawn)	3.1	8.4	1.1	8.4	29.1*	20.9*	19.0*	-2.1
Cc1ccccc1OCCCN1C(=O)C(=O)c2cccc(C)c21	3.1	2.9	1.3	2.0	5.7	21.5*	11.1	1.6
COc1cccc(/C=N/NC(=O)CC2C(=O)NN=C2C)c1OC (stereo not drawn)	-0.1	1.4	0.5	-0.2	2.4	-3.9	.	.
Fc1cccc(CSc2ccc3nnc(-c4ccccn4)n3n2)c1	1.9	4.9	1.9	-3.7	-2.6	18.5*	0.9	-4.6
CCN(Cc1nc2ccccc2c(=O)[nH]1)C(=O)c1cc(C2CC2)nn1-c1ccccc1	6.3	3.8	0.6	8.0	2.6	-2.4	.	.
COc1ccc(CCNc2ccc(C(CC(N)=O)NC(=O)Cc3ccc(Br)cc3)cc2[N+](=O)[O-])cc1 (stereo not drawn)	-16.8	2.4	-4.9	-11.3	-7.2	17.7*	26.0*	-3.3
COCCNC(=O)c1ccc(Cl)c(Cl)c1	-1.1	-0.5	4.0	6.6	-2.4	-0.3	.	.
CC(C)(C)CC(C)(C)c1ccc(OCCOCC[N+](C)(C)Cc2ccccc2)cc1	1.9	21.3	2.2	-8.5	25.8*	20.8*	0.3	2.7
COc1ccc(/C=C/C(=O)N[C@H](C(=O)O)C(C)C)cc1	-2.5	2.2	-2.8	1.5	-1.5	6.7	.	.
CCCCOc1ccc(C2C(C(=O)c3ccc(C)o3)=C(O)C(=O)N2Cc2ccco2)cc1 (stereo not drawn)	0.6	1.7	2.2	11.3	9.9	32.7*	30.2*	-3.0
COc1ccc(C[C@H]2CN3C(=NC[C@@H]3Cc3ccc(O)cc3)N2C[C@H](C)NC(=O)c2ccc(C)c(Br)c2)cc1	7.8	5.0	3.2	11.8	-4.8	18.1*	10.0	-3.8
COc1ccc(C(=O)Nc2ccc(-c3n[nH]c(=S)o3)cc2)cc1	1.5	0.8	.	17.2	.	.	.	.
C/C(CC(=O)Nc1ccc(Cl)c(C(F)(F)F)c1)=N\NC(=O)c1cc2ccccc2cc1O	10.2	7.2	2.7	8.2	24.5	19.0*	8.3	-2.6
CCOC(=O)c1sc(N2C(=O)C(O)=C(C(=O)c3ccco3)C2c2ccc([N+](=O)[O-])cc2)nc1C (stereo not drawn)	7.5	0.8	4.8	2.7	8.6	41.1*	35.7*	2.1
Cc1ccc(NC2c3ncccc3C(=O)N2c2ccccc2C)cc1C (stereo not drawn)	0.6	6.5	8.2	0.1	8.9	30.4*	25.7*	1.4
COC(=O)N/N=C/c1cc(N=Nc2ccccc2Cl)ccc1O	-16.9	1.4	-0.4	4.1	0.0	18.9*	24.8*	0.5
C/C=C\C=C/C(=O)Nc1cccc(C2=NOC3(C2)C[C@@H](C(N)=O)N(C(=O)/C=C/C=C\C)C3)c1 (stereo partly drawn)	-19.7	-13.1	4.0	-18.3	-3.9	30.9*	14.2	-1.1
O=C(COC(=O)c1cc(Br)ccc1O)NC1CCCCCC1	24.7	1.2	-1.9	12.9	6.1	-2.7	.	.
Cc1ccc2c(c1)C1C[N+](C)(CC(=O)Nc3ccccc3Cl)CCC1N2C(=O)c1ccccc1Cl (stereo not drawn)	7.7	0.3	.	3.2	-0.9	.	.	.
Nc1nc(-c2ccc(NC(=O)c3ccco3)cc2)cs1	10.6	4.6	0.7	7.7	3.7	3.7	.	.
COc1cccc(-c2nnc(NC(C)=O)o2)c1	2.3	-0.7	2.0	6.0	0.0	2.9	.	.
C#CCOCCOCCOCCNc1nc(N2CCN(C(=O)CCCCCCCCCCNC(=O)[C@@H](CCSC)n3cc(CCO)nn3)CC2)nc(N2CCN(C(=O)CCCCCCCCCCNC(=O)[C@H]([C@@H](C)CC)n3cc(CCCCCN)nn3)CC2)n1	.	.	4.1	.	-7.2	60.1*	52.7*	2.6
SMILES	PAFAH2 inh	PAFAH1B2 FP inh	PP5 primary	PAFAH1B3 inh	pPAFAH inh	PP1 counter	PP1 inh confirm	PP5 inh counter
CNc1nc(OCC(F)(F)F)nc(OCC(F)(F)F)n1	-5.2	5.1	1.5	-4.4	13.3	3.6	.	.
Cc1cccc(N2CSC3=C(C#N)C(c4ccc(C)o4)CC(=O)N3C2)c1 (stereo not drawn)	.	.	5.4	.	47.2*	20.2*	16.4*	2.6
CCOc1ccc(NC(=O)c2cccc(-n3cccc3)c2)cc1S(=O)(=O)N1CCOCC1	14.9	4.1	4.1	5.1	22.4	21.5*	22.7*	1.2
O=C(COC(=O)/C=C/c1ccc(F)cc1)Nc1nnc(-c2ccccc2)o1	2.1	12.2	4.1	3.7	-4.5	18.5*	28.5*	-8.2
CC(C)Cc1nnc(NC(=O)CCC(=O)NC2CC2)s1	3.1	2.9	0.8	4.8	-1.6	-1.2	.	.
CC(=O)C1=C(O)C(=O)N(CCc2c[nH]c3ccccc23)C1c1ccc(C)cc1 (stereo not drawn)	4.1	4.5	3.7	11.6	2.8	25.7*	23.1*	-3.5
Cc1cccc(NC(=O)c2ccc(C(=O)Nc3cccc(C)c3)nc2)c1	-1.7	2.7	2.0	1.9	4.8	-0.1	.	.
CCCN1CCC(NC(=O)CCc2nnc(-c3ccccc3)o2)CC1	0.5	-0.8	3.9	4.2	1.6	-0.8	.	.
O=C(Nc1nc(-c2cccs2)cs1)c1ccc(S(=O)(=O)N2CCCCC2)cc1	-13.6	-17.9	-1.7	-11.2	-34.2	7.0	.	.
Cc1oc2c(cc(NS(=O)(=O)c3ccc(Cl)cc3)c3ccccc32)c1C(=O)O	10.7	10.9	.	8.7	.	.	.	.
Cn1cccc1C(=O)N1CCN(S(=O)(=O)c2ccccc2)CC1	6.0	3.6	0.2	5.6	3.3	50.3*	-1.9	-0.2
